# Out of some 69,000 compounds screened, about 8,600 (12%) showed an effect of 50% or more. Shown is part of a subset that was picked to be rich in strong results.
# Tested on: Plasmodium berghei
# Test: Screen against P. berghei liver stage (PbLuc), transformed with Luciferase, at 10uM
# Format: functional, HepG2
# Conditions: tested at 10 uM
row,SMILES,INHIBITION [%]
1,Cc1csc(CN2CCC[C@]3(C[C@H](OCC4CC4)CO3)C2)n1,1.48
2,CNC(=O)C1(CCCc2ccncc2)CCCCN1 (stereo not given),-4.51
3,CCc1nnsc1C(=O)N1CCN(CC(O)CC)CC1 (stereo not given),17.8
4,CN(C)c1ccc(CN2CCN(c3ccc(C#N)cc3)C(=O)C2)cn1,18.9
5,COCCN1C[C@H]2CCN(c3ncccn3)CC[C@H]2S1(=O)=O,82.9
6,Cn1cc(-c2nc3c(cc2C(=O)O)CCN(C(=O)C2CC2)CC3)cn1,-27.1
7,O=C(O)[C@]12CCCN(C3CCOC3)C[C@H]1CN(c1nncs1)C2 (stereo not given in full),4.98
8,COc1cc2nc3n(c(=O)c2cc1OC)CCN(C(=O)C1CCC1)CC3,23.4
9,CN(C)C(=O)CN1CC[C@H]2CN(C3CCOCC3)C[C@@H]2C1=O,30.9
10,CCN1CCN(c2ccc(C(=O)NCc3cc(C)no3)cc2F)CC1,11.7
11,Cn1cc(C(=O)N[C@@H]2CN(Cc3cccnc3)[C@@H]3CCCO[C@@H]32)cn1,3.25
12,CCc1noc(C(C)N2CCN(Cc3noc(C4CC4)n3)CC2)n1 (stereo not given),65.7
13,CCS(=O)(=O)N1CCCC(c2ccnc(N(C)C)c2)C1 (stereo not given),0.301
14,O=C(C1CCC2(CCN(Cc3cccnc3)CC2)CO1)N1CCCC1 (stereo not given),62
15,O=C(Cc1ccc2c(c1)OCCCO2)Nc1nnn[nH]1,-5.38
16,CC(C)c1cncnc1N1CC[C@H](N2CCOCC2)[C@H](CCCO)C1,30.5
17,CCn1cnnc1CNC(=O)c1ccc(Br)cc1F,56.5
18,Cn1cc(CN(Cc2ccccn2)Cc2ccccc2Cl)cn1,-10.4
19,COC[C@]1(O)CCN(Cc2cnc(N3CCOCC3)nc2)CC1(C)C,32.3
20,COCC(=O)Nc1nnc2n(Cc3cccc(OC)c3)[nH]c(C)c1-2,-14.8
21,O=C(NC1CCC(N2C(=O)CCC2=O)CC1)c1c[nH]c2ccccc12 (stereo not given),76.7
22,CC(C(=O)NCCOc1ccccc1)n1cncn1 (stereo not given),2.97
23,Cc1nc(C)n(CC2CCCN(CCc3ccccn3)C2)n1 (stereo not given),53.8
24,CN(C)C(=O)COC[C@H]1CC[C@@H]2[C@@H](CCN2Cc2ccco2)O1,-11.6
25,OCCOCc1nnn2c1CN(c1ncccn1)CCC2,43.8
26,CS(=O)(=O)c1cn[nH]c1C1CCCCN1C(=O)c1ccsc1 (stereo not given),-69.5
27,CCOc1ncccc1NC(=O)N1CCN(Cc2ccncc2)CC1,18.75

row,SMILES,INHIBITION [%]
1,COc1cn(CC(N)=O)c(CSc2nc(C)cc(C)n2)cc1=O,24
2,Cc1cc(C(=O)N2CCc3ncc(CN4CCOCC4)n3CC2)no1,35.8
3,Cc1nc(C)n(CC2CCCCN2CCc2ccncc2)n1 (stereo not given),4
4,CN(CCc1cnn(C)c1)C(=O)CN1C(=O)OC[C@@H]1c1ccccc1,50.8
5,Cc1cc(Cc2ccccc2F)cc(C2CCCNC2)n1 (stereo not given),36.9
6,CCCn1nc2c(cc1=O)CN(CC(=O)Nc1ccncc1)CC2,40.3
7,Cc1nn(C2CCCCC2)c2nc(C(C)(C)CN3CCOCC3)[nH]c12,-16.9
8,Cc1ccc(N2CCCC(NCc3ccsc3)C2)nn1 (stereo not given),5.44
9,O=C(O)C1CCCN1c1nc(C2CC2)cc(C(F)(F)F)n1 (stereo not given),14.3
10,CC(C)(C)c1ncc2c(n1)CN(c1cc(NCCO)nc(N)n1)C2,3.84
11,Cc1nc(N(C)C)nc(C)c1NC(=O)c1ccccc1C(F)(F)F,46.3
12,CC(C)C1CN(C(=O)c2ccc(Cl)cn2)CCCN1CC1CC1 (stereo not given),14.9
13,O=C(c1ccsc1)N1CCC2(CCN2Cc2ccc(F)cc2)C1 (stereo not given),-7.7
14,COc1ccccc1OCCN1CCCCC1Cn1cncn1 (stereo not given),79.5
15,NC(=O)C1CCN(C(=O)c2ccn(-c3ccc(F)cc3)n2)CC1,-66.9
16,Cc1ccc(C(=O)N2CCN3C[C@H](Oc4cccc(F)c4)C[C@H]3C2)cn1,0.804
17,COCCN1C(=O)CCC12CCCN(Cc1ccccc1F)C2 (stereo not given),44.5
18,Cc1nn(C)cc1CN(C)C(=O)c1ccncc1,69.9
19,CCc1n[nH]c(C2CN(C(=O)c3ccc4c(c3)CCCC4)CCO2)n1 (stereo not given),-43.6
20,CC(NC(=O)Nc1cccnc1N1CCCC1)c1ccncc1 (stereo not given),7.12
21,CCCc1nnc(N2CC[C@](C)(O)[C@H](C)C2)s1,-50.3
22,CC(C)(C)C(=O)N1CCC(c2cnc(-c3cn[nH]c3)cn2)CC1,3.62
23,Cc1ccoc1C(=O)N1CCn2nnc(COc3cccnc3)c2C1,17.1
24,COC(=O)CC1CN(Cc2ccn(-c3ccc(F)cc3)n2)CCO1 (stereo not given),52.2
25,COc1ccccc1CCN1CCCC(CN(C)Cc2ccc(C)o2)C1 (stereo not given),22
26,Cc1ccc(CN2CCc3ncnc(-c4ccoc4)c3CC2)o1,-8.28
27,O=C(NCCC1COc2ccccc2O1)c1ccc(-c2cc[nH]n2)nc1 (stereo not given),-21.6

row,SMILES,INHIBITION [%]
1,Cc1ncsc1CCN(C)C(=O)CN1CCCCCC1=O,30.8
2,COc1ccc(S(=O)(=O)N2CCOC(C)(C(N)=O)C2)cc1 (stereo not given),-2.605
3,CSc1ccc2cc(CN(C)CCc3cn[nH]c3)c(=O)[nH]c2c1,20.8
4,COc1cccc(N2CCN(CC(O)c3ccc(C)cc3)CC2)c1 (stereo not given),17.4
5,CCN(CC)C(=O)[C@@H]1C[C@@H](NC(=O)c2cccn2C2CC2)CN1C,20.5
6,CC(C)(C)C(=O)NC(c1nccs1)C1CCN(CC2CCCCC2)CC1 (stereo not given),41.5
7,NC1CCCN(Cc2cccc(C(F)(F)F)c2)C1=O (stereo not given),57.2
8,N#Cc1ccccc1N1CCCN(C(=O)CCc2ccsc2)CC1,19.2
9,Cc1ccc(CN2CCC3(CC(C(=O)NC4CCC4)=NO3)C2)o1 (stereo not given),56.7
10,Cc1c(-c2cnn(C)c2)nc(N)c(C#N)c1-c1ccc(CO)o1,88
11,O=C(NCC1CCCN(Cc2cccc3nonc23)C1)c1ccc[nH]1 (stereo not given),70.3
12,CC(=O)N(Cc1ncc(C)o1)C1CCN(CCc2cnn(C)c2)C1 (stereo not given),-36.1
13,CC(C)(C)NC(=O)NC(=O)CN1C=Nc2ccccc2S1(=O)=O,44.3
14,Cc1cc(C2CCCN2C(=O)c2cnn(C)c2)on1 (stereo not given),0.8
15,Cn1cc(C2CCCN2Cc2csc(C(C)(C)C)n2)cn1 (stereo not given),55.9
16,Cc1ccc(C(=O)N2CCC3(CC2)c2ccccc2[C@@H](N)[C@@H]3O)cc1F,35.1
17,O=C(NCCNC(=O)c1scnc1Cl)c1ccoc1,-23.8
18,Cc1nc(-c2cnn(C)c2)nc2c1CN(C(=O)c1cccnc1)CC2,-4.99
19,CC(=O)N1CCC(N2CCC(c3nc(C)cc(C)n3)C2)CC1 (stereo not given),24.8
20,Cc1cc(C(=O)N2CCc3nnc(N(C)C)cc3C2)c(C)n1C1CC1,19.4
21,c1ccc(C2CCCN(c3ncnc4c3CCNC4)CC2)cc1 (stereo not given),83.9
22,Cc1cccc(OC2CCN(C(=O)NCCn3ccnc3)CC2)c1C,-4.13
23,CC(C)[C@@H]1CN(C(=O)NCc2ccco2)C[C@H]1NS(=O)(=O)N(C)C,62.8
24,CC(NC(=O)N(C)Cc1cccc(OC(F)F)c1)c1nncn1C (stereo not given),68.2
25,CCC[C@@H]1CN(S(=O)(=O)c2ccc(C)c(F)c2)C[C@H]1N(C)C,37.8
26,O=C1CC2(CCN(CC3CC3)C2)CN1c1cccc(F)c1 (stereo not given),-6.02
27,Cc1ccc(C(CCNCCCN(C)C)C2CCOC(C)(C)C2)cc1 (stereo not given),32.3

row,SMILES,INHIBITION [%]
1,COc1c(CNCC(O)COc2ccc3c(c2)OCO3)c(C)nn1C (stereo not given),21.5
2,CC(=O)N1CCC(C(=O)N2CCCC(Cc3cccc(C)n3)C2)CC1 (stereo not given),-18.9
3,Cc1cc(CN2CCC3(CC2)COC(COc2ccccn2)C3)no1 (stereo not given),-19.8
4,Cc1cc(N2CCC(N(C)Cc3cccnc3)C2=O)n(C)n1 (stereo not given),59.3
5,O=C(c1ccc(=O)[nH]n1)N1CCC(CN2CCOCC2)CC1,-40.5
6,Cc1nn(C)c(C)c1CC(=O)N1CCC(Nc2cccnn2)CC1,53.5
7,Cc1cc(CN(C)C(=O)NC2CCN(c3ncccn3)CC2)no1,27.1
8,O=C(O)C1(Cc2cccc(-c3cccs3)c2)CCCNC1 (stereo not given),29.05
9,Cc1ccoc1C(=O)N1C[C@@H](OCC2CC2)[C@H]2OCCC[C@H]21,55.2
10,CC(C)N(C)Cc1ncn2c1CN(S(=O)(=O)c1cccs1)CCC2,38.5
11,CNc1nc(C)cc(NCc2cc(C)cc3c(C)c(C)[nH]c23)n1,87.9
12,Cc1ncsc1C(=O)OCCN1CCCc2ccccc21,41.3
13,CC(C)(C)c1ncc(C(=O)NCCNc2ncccn2)s1,-39.3
14,Cc1nn(C)c(C)c1-c1ccc(=O)n(C(C)C(=O)NC2CCCC2)n1 (stereo not given),35.05
15,COc1cn(CC(=O)N2CCC(c3ccccc3)CC2)c(C)cc1=O,12.4
16,CC(C)NC(=O)CC1COC2(CCN(Cc3ccsc3)CC2)C1 (stereo not given),13.7
17,CCc1ncc2c(n1)CN(Cc1nc(-c3cccs3)no1)CC2,28.8
18,COCCN1C[C@H]2[C@@H](C1)N(C(=O)CCc1ccccc1)CC[C@H]2OC,-14.1
19,Cc1cnc(N2Cc3nccn3CC(Cn3ncccc3=O)C2)nc1 (stereo not given),38.2
20,COCC(NC(=O)c1cccnc1)c1cccc(C(F)(F)F)c1 (stereo not given),7.44
21,Cc1ccc(S(=O)(=O)NCCCN2CCC(O)CC2)c(F)c1,41.4
22,O=C(Cc1ccccc1)NCc1ncc(-c2ccccc2C(=O)O)cn1,1.65
23,CN(C)c1nc2sc(C(=O)N3CCN(C(=O)OC(C)(C)C)CC3)cc2s1,-9.39
24,Cc1noc(C)c1CN1CC[C@H]2OCC[C@@H](C(=O)NCC3CC3)[C@@H]2C1,-3.83

# — ChEMBL document CHEMBL4513216, “Probing the Open Global Health Chemical Diversity Library for Multistage-Active Starting Points for Next-Generation Antimalarials” (ACS Infect Dis, 2020)
